FAS TE block: inhibitors of human fatty acid synthase thioesterase domain; inhibition, % at 15 µM; recombinant FAS-TE, OMFH fluorogenic substrate, fluorescence endpoint; hit rate 0.67% among 360,000; P49327;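 active = compounds whose normalised, plate-corrected inhibition of enzyme fluorescence in the single-dose primary screen is 50% or more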;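 note: 0% = DMSO with enzyme and 100% = substrate without enzyme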
H9c2 protect: modulators protecting cardiomyocytes from myocardial damage. AID 588492. protection from H2O2 cell death, % at 20 µM. H9c2 cardiomyocytes, H2O2 injury protection, ATPLite, 2 h. hit rate 0.63% among 360,000;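 active = compounds giving at least 50% protection of heart cells from peroxide-induced death in the single-dose screen, raw or plate-pattern-corrected value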;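 note: 0% = DMSO wells with peroxide and 100% = DMSO wells without peroxide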
Mot1-301 SUMO: SUMOylation pathway inhibition by Mot1-301 growth rescue; S. cerevisiae Mot1-301 growth rescue, ATP luminescence, 38.5C; percent above DMSO median, 100 means doubled; growth rescue, % at 18.8 µM; hit rate 1% among 320,000; AID 2716;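 active = every valid replicate shows activation above 250% relative to neutral control wells; inactive = the rest, any valid replicate at or below 250%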;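 note: OY570 slx delta 5 strain wells were the positive control but not used for scaling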
aDG glyco act: increases alpha dystroglycan glycosylation; Pro5-aDG cells, alpha-DG glycosylation AlphaScreen (IIH6); 0% Pro5, 100% B10-LARGE cell signal; activation, % at 10 µM; hit rate 0.22% among 360,000; AID 624168;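 active = activation of at least 8% versus controls, or a plate z-score of at least 8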;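 note: Pro5 are CHO cells carrying HIG-tagged alpha-DG that lacks glycosylation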
CR mimetic SO: lowers age-related superoxide in aged yeast cells | S. cerevisiae aged cells, superoxide DHE fluorescence; stronger effect = lower value | hit rate 0.18% among 330,000 | superoxide response (% of plate mean), % at 10 µM;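 active = superoxide response under a set limit, about three screen SD below normal, cut at about 65% in these data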;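 note: yeast aged for seven days with compound at 30 °C before DHE staining; 100% = average MFI of all compound-treated wells on the plate with controls excluded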
MPTP block: blocks calcium-induced mitochondrial swelling. isolated mouse mitochondria, Ca2+ swelling absorbance, 30 min. inhibition, % at 10 µM. hit rate 1.4% among 360,000. AID 602449;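 active = inhibition of 50% or more, scaled per plate between neutral and stimulator controls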;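 note: 0% = DMSO wells given calcium and 100% = 1 mM EGTA wells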
Yeast Mot1 SUMO: SUMO pathway inhibitors in yeast Mot1-301 growth; shares compounds with Mot1-301 SUMO; S. cerevisiae Mot1-301 galactose growth, ATP luminescence, 24 h; -100 = growth of slx-deleted rescue strain; growth activity, percent, % at 42 µM; 2,300 tested, under 10 active; AID 493004;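 active = Signal drops as the depositor expects, and the fitted half-maximal dose is no more than ten times the top valid tested dose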;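 note: more negative values mean stronger growth rescue toward the control strain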
* marks the source's active call; other numbers are inactive results; . = not tested or not shown; + = active, no number; [ ] = another dose, or the depositor's remark. This is a sample that favours compounds with a hit; in the whole collection about 3.8% have one here.

SMILES | FAS TE block | H9c2 protect | Mot1-301 SUMO | aDG glyco act | CR mimetic SO | MPTP block | Yeast Mot1 SUMO
O=C(O)C1(c2ccc(Cl)cc2)CCC1 | -6 | -3 | . | 0 | 102 | -1 | .
Cc1ccc(O)c(C)c1 | 0 | -4 | 389* | 0 | 90 | -1 | 1
O=C(c1ccccc1)C(CN1CCCC1)c1ccccc1 (centres undefined) | -21 | -18 | 560* | 0 | 90 | -1 | -1
CCN1C[C@]2(C)CC[C@H](O)[C@]34C1[C@H](C[C@H]23)[C@@]1(O)C[C@H](OC)[C@H]2C[C@@H]4[C@@H]1C2O (some centres undefined) | -1 | 11 | 10 | 0 | 111 | 2 | .
O=C(O)c1cc(Oc2ccc(C(F)(F)F)cc2Cl)ccc1[N+](=O)[O-] | -6 | 18 | 514* | 0 | 111 | -4 | 0
NC(N)=Nc1ccc2[nH]c3c(c2c1)C[C@@]1(O)[C@H]2Cc4ccc(O)c5c4[C@@]1(CCN2CC1CC1)C3O5 (some centres undefined) | 1 | 8 | . | 0 | 96 | 4 | .
COc1ccc(NC2Oc3cc4c(cc3C(c3cc(OC)c(OC)c(OC)c3)C2C)OCO4)cc1 (centres undefined) | 22 | 2 | . | 0 | . | 1 | .
C1=NCCCN2CCCCC12 (centres undefined) | -6 | 4 | . | 0 | . | 1 | .
CN1C(=O)C(=Cc2cn(CC(=O)N3CCCC3)c3ccccc23)C(=O)N(C)C1=O | -4 | 6 | + | 0 | 82 | -2 | 1
O=C1NC(=O)C(=Cc2ccc(N3CCOCC3)cc2)C(=O)N1 | -2 | 3 | 505* | 0 | 96 | 6 | 0
CC(=O)N1CC(=O)Nc2ccc(Cl)cc2C1c1ccccc1 (centres undefined) | -5 | -2 | + | 0 | 75 | 4 | 1
CCCCC1C(=O)NC(=S)N(C)C1=O (centres undefined) | -7 | -3 | . | 0 | . | -1 | .
O=C1NCN(c2ccccc2)C12CCN(C(c1ccccc1)c1nnnn1Cc1ccccc1)CC2 (centres undefined) | 11 | 5 | . | 0 | . | 1 | .
COC(=O)C1CN(C#N)N(c2ccc(Cl)cc2)C12c1ccccc1-c1ccccc12 (centres undefined) | -16 | -18 | 792* | -1 | 98 | -2 | -2
Cc1sc(-n2c(C)cc(C=C3C(=O)NC(=O)NC3=O)c2C)c(C#N)c1C | . | . | 486* | . | 97 | . | 0
C=C1C2C[C@@]3([C@@H]1O)[C@@H](C[C@@H]2O)[C@@]12C4[C@@H]3C[C@@H]1[C@@](C)(CC[C@@H]2O)CN4CC | -7 | 7 | 405* | 0 | 98 | -1 | 0
COc1cccc2c1O[C@H]1C(=O)CC[C@H]3CN(C)CCC231 (some centres undefined) | 0 | 4 | 14 | 0 | 102 | -1 | .
Cc1cccc(N/N=C/c2c(O)[nH]c(=S)[nH]c2=O)c1 | -6 | -1 | 376* | 0 | . | 1 | 0
O=[N+]([O-])c1ccccc1CN1CC=C(c2ccc(F)cc2)CC1 | 26 | -8 | + | 0 | 105 | 0 | 1
CC12CCC3C(CCCC4CC(=O)CCC43C)C1CCC2O (centres undefined) | -4 | -2 | . | 0 | . | 0 | .
CC1CN=C(NCc2ccccc2)S1 (centres undefined) | -20 | 5 | 679* | 0 | 106 | 0 | 0
O=C(NCC1=C(c2cccc3ccccc23)C[C@@H]2CC[C@H]1N2Cc1ccco1)c1ccc([N+](=O)[O-])cc1 | 30 | 12 | . | 0 | . | 0 | .
CC(=O)C1(c2ccccc2)CCNCC1 | -8 | 4 | 706* | 0 | 84 | -1 | 0[21 µM]
C[n+]1c(-c2ccccc2)cc(CCCCc2cc(-c3ccccc3)[n+](C)c(-c3ccccc3)c2)cc1-c1ccccc1 | -9 | -23 | 368* | 0 | 100 | 7 | -1
Oc1c(Br)cc(Br)cc1Br | 0 | -3 | 157 | 0 | 95 | 1 | .
SMILES | FAS TE block | H9c2 protect | Mot1-301 SUMO | aDG glyco act | CR mimetic SO | MPTP block | Yeast Mot1 SUMO
CCCCCC1(C(C)C)C(=O)NC(=S)NC1=O | -5 | 4 | . | 0 | . | -2 | .
C[C@]12CC[C@H](O)C[C@@H]1CC[C@@H]1[C@@H]2CC[C@]2(C)C(=O)CC[C@@H]12 | 4 | 35 | 63 | 0 | 70 | 3 | .
O=c1[nH]c(O)c(N=Nc2cc([N+](=O)[O-])ccc2O)c(=O)[nH]1 | 3 | 10 | 649* | 0 | 87 | 1 | 0
Cn1c(O)c(C(=NCCc2c[nH]c3ccccc23)c2ccccc2)c(=O)n(C)c1=O | -8 | 13 | 23 | 0 | 83 | -1 | .
O=C(O)c1ccc([N+](=O)[O-])c([N+](=O)[O-])c1 | 14 | 4 | . | 0 | . | -1 | .
COc1ccccc1-n1c(O)c(/C=C2\C=Nc3ccccc32)c(=O)[nH]c1=O | -8 | 21 | 562* | 0 | 106 | 0 | 0
CC/C(CC(c1ccccc1)c1c(O)c2ccccc2oc1=O)=N\NC(N)=S (centres undefined) | -10 | -3 | -21 | 6 | 114 | 1 | .
CN1C(=O)C(=Cc2cn(CC(=O)N3CCCCC3)c3ccccc23)C(=O)N(C)C1=O | -10 | 9 | 6 | 0 | 106 | 1 | .
O=C(O)C1C(C(=O)O)C2(Cl)C(Cl)=C(Cl)C1(Cl)C2(Cl)Cl (centres undefined) | -4 | 1 | 400* | 0 | 114 | -1 | 1
Cc1[nH]c2ccc(O)cc2c1CCN | -6 | 10 | -17 | 0 | 102 | -2 | .
Cc1cccc(N=Nc2ccc(N(C)C)cc2)c1 | 20 | -19 | 736* | 0 | 88 | 1 | 0
Cn1cc(C(=O)Cc2ccccc2)c2ccccc21 | -2 | 6 | 671* | 0 | 89 | 0 | 1
Cc1cc(C)n(CCOC(=O)C2C(C=C(Cl)Cl)C2(C)C)n1 (centres undefined) | 8 | -11 | 905* | 1 | 85 | 1 | 0
CCOP(=O)(OCC)C(NC(=O)c1cccc([N+](=O)[O-])c1)C(Cl)(Cl)Cl (centres undefined) | 3 | 3 | 710* | 0 | 104 | 0 | 0
Cc1cc(/C=C2\C(=O)NC(=O)N(c3ccc(Cl)cc3)C2=O)c(C)n1-c1sc2c(c1C#N)CCCC2 | 6 | -14 | -4 | 1 | 123 | 4 | .
CC1(C)C(C(=O)N2CCN(c3ccc(Cl)cc3)CC2)C1(C)C | 6 | -3 | -9 | 0 | 106 | 1 | .
CN(C=O)CP(=O)(O)CN(C)C=O | -8 | 10 | 570* | 0 | 106 | -2 | 0
OC[C@@H](O)CCl | . | . | 360* | . | 104 | . | 0

Bioassay records (PubChem BioAssay)
